The record followed here is PubChem BioAssay.

Molecules are shown by their SMILES. Activity calls are given as the source filed them. Unless noted, the rule behind the calls is not given here.

Assay [1] concerns Wnt5a (protein binding on small-molecule microarray). The assay is described as follows: Wnt5a binders on small-molecule microarray, primary screen, biophysical, 635/667 nm fluorescence (AID 1142).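 Note: fluorescence read at 667 nm with signal to noise per printed feature.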 As to conditions: 635 nm fluorescence, higher = more signal.
Assay [2] is described as follows: cell viability in Huh7 cells, primary screen, cytotoxicity control for HCV replication inhibitor project, CellTiter-Glo luminescence, basal, 48 h (AID 1143).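 Note: Huh7 hepatoma cells carrying a hepatitis C replication reporter with no stimulus; test concentration not given here.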 As to conditions: Huh7 HCV replicon, higher = more signal, called active from +8 up or from −8 down.
Assay [3] in a line: P. aeruginosa biofilm formation inhibitors, primary screen, PAO1 strain, BacTiter-Glo luminescence, LB-PBS (AID 1144). As to conditions: 12 h, higher = more signal.
The nature of assay [4]: CREB reporter modulators without forskolin, primary screen, cell-based, PC12, CRE-LacZ reporter, unstimulated (AID 1145). As to conditions: no forskolin, luminescence, 4.5 h, higher = more signal, called active from +8 up or from −8 down.
Assay [5] in a line: CREB reporter modulators under forskolin, primary screen, cell-based, PC12, CRE-LacZ reporter, forskolin-stimulated (AID 1146).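 Note: PC12 cells with 6xCRE LacZ reporter stimulated by forskolin 10 µM; beta-galactosidase reporter signal reflecting CREB driven transcription.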 As to conditions: luminescence, 4.5 h, higher = more signal, called active from +8 up or from −8 down.
The target in assay [6] is Streptavidin (Streptomyces avidinii) (UniProt P22629). In words: streptavidin binders on small-molecule microarray, primary screen, artefact control for SMM compound annotation, biophysical, 635/667 nm fluorescence (AID 1147).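 Note: signal reflects streptavidin binding to arrayed compounds as a control protein.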 As to conditions: streptavidin binding, higher = more signal.
Streptavidin (Streptomyces avidinii), sequence (P22629 whole entry, looked up): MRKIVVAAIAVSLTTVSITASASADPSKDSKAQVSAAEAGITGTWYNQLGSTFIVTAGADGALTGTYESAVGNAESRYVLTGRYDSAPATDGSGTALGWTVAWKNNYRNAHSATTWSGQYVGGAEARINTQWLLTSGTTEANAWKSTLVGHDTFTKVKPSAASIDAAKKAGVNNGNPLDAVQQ
Assay [7] is described as follows: small-molecule binders of probe aInhba, primary screen, biochemical, small-molecule microarray, 635/667 nm fluorescence (AID 1148).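 Note: score merges 667nm spot fluorescence with signal-to-noise for antibody binding to printed compounds.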 As to conditions: higher = more signal.
Assay [8] has as its target Torsin-1A (Homo sapiens) (UniProt O14656). The assay is described as follows: torsin A binders from cell lysate, primary screen, small-molecule microarray, wild-type, 635/667 nm (AID 1149). As to conditions: COS7 hTOR1A-WT lysate, 635 nm fluorescence, higher = more signal.
Assay [9] has the same target. The assay is described as follows: small-molecule binders of mutant TOR1A in lysate, primary screen, cell lysate, small-molecule microarray, COS7 lysate, 635/667 nm fluorescence (AID 1150).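 Note: score pools 667 nm emission and signal to noise measuring lysate protein binding.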 As to conditions: COS7 hTOR1A mutant lysate, 635 nm fluorescence, higher = more signal.
Assay [10] has as its system Sonic hedgehog protein (Shh). In words: small-molecule binders of Shh protein, primary screen, biochemical, small-molecule microarray, 635/667 nm fluorescence (AID 1151).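 Note: Shh protein binding to compounds spotted on small-molecule microarray slides; score combines spot fluorescence intensity with signal-to-noise across triplicate slides.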 As to conditions: small-molecule microarray binding, 635 nm fluorescence; higher = more signal.
The nature of assay [11]: E. coli DRC41 culture turbidity changes, primary screen, E. coli filamentation inducer project, strain DRC41, OD650, 48 h (AID 1152).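 Note: E. coli MC1000 strain DRC41 lacking acrAB efflux pump and sulA.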 As to conditions: E. coli DRC41 (acrAB sulA), higher = more signal, called active from +8 up or from −8 down.
The nature of assay [12]: small-molecule binders of probe aLefty1, primary screen, biochemical, small-molecule microarray, 635/667 nm fluorescence (AID 1153).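 Note: score merges spot fluorescence with signal-to-noise ratio from the scanned slide images.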 As to conditions: higher = more signal.
The nature of assay [13]: PSAC antagonists in infected red cells, primary screen, cell-based, P. falciparum Indochina, OD700, 1 h (AID 1154). As to conditions: P. falciparum Indochina infected RBC osmotic lysis, higher = more signal, called active from +8 up or from −8 down.
Assay [14] can be described thus: PSAC antagonists in infected red cells, primary screen, cell-based, P. falciparum Indochina, OD700, 2 h (AID 1155).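 Note: lysis reports solute entry through the parasite surface anion channel PSAC; channel blockers reduce lysis of infected cells.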 As to conditions: P. falciparum Indochina infected erythrocytes, osmotic lysis OD700; higher = more signal, called active from +8 up or from −8 down.
Assay [15] can be described thus: osmotic lysis modulators in infected erythrocytes, primary screen, PSAC antagonist project, cell-based, P. falciparum Indochina, OD700, 3 h (AID 1156). As to conditions: higher = more signal, called active from +8 up or from −8 down.
A short description of assay [16]: PSAC antagonists in infected red cells, primary screen, cell-based, P. falciparum Indochina, OD700, 18 h (AID 1157). As to conditions: P. falciparum Indochina infected erythrocytes, osmotic lysis OD700, 18 h; higher = more signal, called active from +8 up or from −8 down.
A short description of assay [17]: modulators of S6 phosphorylation in cells, primary screen, cell-based, A549, cytoblot, luminescence, serum-stimulated (AID 1158).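 Note: serum-stimulated A549 lung adenocarcinoma cells; signal is phosphorylated S6 detected by cytoblot immunostaining with HRP secondary.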 As to conditions: A549 phospho-S6 cytoblot, 5 h, higher = more signal.
The target in assay [18] is NADPH oxidase 2 (Homo sapiens) (UniProt P04839). The assay is described as follows: NOX2-dependent H2O2 signal modulators, primary screen, NOX inhibitor project, cell-based, HEK293-NOX2, PMA-stimulated, Amplex Red fluorescence (AID 1159). Note: test concentration not given here. As to conditions: 45 min, higher = more signal, called active from +8 up or from −8 down.
NADPH oxidase 2 (Homo sapiens), sequence (P04839 whole entry, looked up): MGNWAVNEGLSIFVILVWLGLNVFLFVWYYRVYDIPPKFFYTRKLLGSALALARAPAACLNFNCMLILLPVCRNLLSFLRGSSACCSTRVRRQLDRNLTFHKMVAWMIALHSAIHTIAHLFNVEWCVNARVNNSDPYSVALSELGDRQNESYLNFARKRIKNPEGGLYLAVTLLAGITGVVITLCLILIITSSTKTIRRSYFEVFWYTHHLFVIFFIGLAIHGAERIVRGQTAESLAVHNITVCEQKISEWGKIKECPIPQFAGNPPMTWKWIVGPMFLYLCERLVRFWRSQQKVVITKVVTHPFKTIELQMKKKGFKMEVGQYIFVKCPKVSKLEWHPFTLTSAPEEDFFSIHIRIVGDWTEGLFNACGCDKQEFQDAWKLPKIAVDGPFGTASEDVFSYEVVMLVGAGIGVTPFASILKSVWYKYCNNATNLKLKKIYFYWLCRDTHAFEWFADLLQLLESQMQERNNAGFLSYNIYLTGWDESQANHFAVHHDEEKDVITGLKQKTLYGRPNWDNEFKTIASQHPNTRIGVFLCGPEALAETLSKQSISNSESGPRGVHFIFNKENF
The target of assay [19] is NADPH oxidase 4 (Homo sapiens) (UniProt Q9NPH5). The assay is described as follows: NOX4-dependent H2O2 signal modulators, primary screen, NOX inhibitor project, cell-based, HEK293-NOX4, tetracycline-induced, Amplex Red fluorescence (AID 1160). As to conditions: 45 min, higher = more signal, called active from +8 up or from −8 down.
NADPH oxidase 4 (Homo sapiens), sequence (Q9NPH5 whole entry, looked up): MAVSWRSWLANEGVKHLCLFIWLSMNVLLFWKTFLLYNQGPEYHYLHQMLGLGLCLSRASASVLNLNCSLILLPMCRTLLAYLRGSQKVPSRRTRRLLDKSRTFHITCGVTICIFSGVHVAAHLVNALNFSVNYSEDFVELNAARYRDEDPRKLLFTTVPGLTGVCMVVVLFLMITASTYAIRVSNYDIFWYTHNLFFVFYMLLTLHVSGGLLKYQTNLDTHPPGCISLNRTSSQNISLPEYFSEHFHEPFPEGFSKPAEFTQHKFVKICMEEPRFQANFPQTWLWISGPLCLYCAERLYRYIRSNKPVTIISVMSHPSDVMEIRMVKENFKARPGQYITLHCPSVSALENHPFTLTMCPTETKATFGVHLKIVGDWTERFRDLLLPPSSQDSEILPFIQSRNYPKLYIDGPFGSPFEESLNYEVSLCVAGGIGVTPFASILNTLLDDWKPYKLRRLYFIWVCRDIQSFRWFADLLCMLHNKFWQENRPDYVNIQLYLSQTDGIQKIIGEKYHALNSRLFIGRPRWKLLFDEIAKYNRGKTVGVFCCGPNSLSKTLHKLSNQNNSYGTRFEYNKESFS
Assay [20] deals with NADPH oxidase 5 (Homo sapiens) (UniProt Q96PH1). In words: NOX5-dependent H2O2 signal modulators, primary screen, NOX inhibitor project, cell-based, HEK293-NOX5, Amplex Red fluorescence (AID 1161). As to conditions: HEK293-NOX5, ionomycin, 45 min, higher = more signal.
NADPH oxidase 5 (Homo sapiens), sequence (Q96PH1 whole entry, looked up): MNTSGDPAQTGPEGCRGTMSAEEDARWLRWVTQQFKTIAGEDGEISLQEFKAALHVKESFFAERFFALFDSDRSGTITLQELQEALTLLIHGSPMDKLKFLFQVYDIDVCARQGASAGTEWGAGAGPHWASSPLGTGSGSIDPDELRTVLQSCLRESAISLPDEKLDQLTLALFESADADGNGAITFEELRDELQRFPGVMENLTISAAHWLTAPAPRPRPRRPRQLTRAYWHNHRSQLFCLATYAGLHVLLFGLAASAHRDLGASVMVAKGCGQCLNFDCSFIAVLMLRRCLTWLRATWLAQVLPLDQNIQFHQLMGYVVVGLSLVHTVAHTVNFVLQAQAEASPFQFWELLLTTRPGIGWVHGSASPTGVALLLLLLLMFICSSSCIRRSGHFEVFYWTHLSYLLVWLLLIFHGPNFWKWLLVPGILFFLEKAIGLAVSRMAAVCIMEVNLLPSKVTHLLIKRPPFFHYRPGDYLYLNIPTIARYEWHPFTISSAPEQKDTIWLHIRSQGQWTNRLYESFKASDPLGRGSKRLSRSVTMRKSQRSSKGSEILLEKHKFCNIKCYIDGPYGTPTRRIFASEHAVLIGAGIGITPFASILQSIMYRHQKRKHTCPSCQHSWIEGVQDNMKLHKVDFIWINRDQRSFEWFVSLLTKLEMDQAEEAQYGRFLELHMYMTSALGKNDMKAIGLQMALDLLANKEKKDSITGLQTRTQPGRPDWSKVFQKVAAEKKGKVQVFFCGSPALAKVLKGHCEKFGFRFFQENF

Torsin-1A (Homo sapiens), sequence (O14656 whole entry, looked up): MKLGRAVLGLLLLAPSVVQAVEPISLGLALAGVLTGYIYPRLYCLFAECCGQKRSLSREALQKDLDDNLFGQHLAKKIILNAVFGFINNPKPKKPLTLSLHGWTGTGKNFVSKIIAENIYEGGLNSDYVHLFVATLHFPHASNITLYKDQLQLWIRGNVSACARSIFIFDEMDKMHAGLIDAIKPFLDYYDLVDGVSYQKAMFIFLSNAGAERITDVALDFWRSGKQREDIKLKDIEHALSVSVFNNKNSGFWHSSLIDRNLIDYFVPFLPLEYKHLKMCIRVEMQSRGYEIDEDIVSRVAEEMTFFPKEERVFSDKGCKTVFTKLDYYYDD

On to `C=CC[C@@H]1C=C[C@H](ON=C2C[C@@H](O)[C@@H](O)[C@@H]3[C@@H]4C(=O)N(CC)C(=O)[C@@H]4CC[C@@H]23)[C@@H](CO)O1`, for which the composite z-score in assay [1] was -0.123; in assay [6] it was -0.816; in assay [7], -0.104; in [8], 0.862; in assay [9], 0.337; in assay [10], 0.652. In addition, the composite z-score in assay [12] is -0.208. Besides, the z-score in assay [2] is -2.05 (inactive); in assay [3], -1.39 (inactive); in assay [4] it was 2.83 (inactive); in assay [5], -0.247 (inactive); in assay [11], -0.887 (inactive); in assay [13], -0.146 (inactive). Moreover, the z-score in [14] was -1.65 (inactive); in [15] it was 1.55 (inactive); in [16], -1.74 (inactive); in assay [17], 0.525; in assay [18], -0.284 (inactive); in assay [19], -0.621 (inactive). In [20], this compound came in with a z-score of -2.07.
In the case of `CC(C)=NO[C@@H](C)c1cn([C@H](CO)Cc2ccccc2)nn1`, the composite z-score in [1] was 0.0949; in [6] it was 0.561; in [7], -0.0681; in [8], 0.818; in assay [9], 0.39; in [10], 0.469. The composite z-score in [12] is 0.423. The z-score was -0.172 (inactive) in assay [2]; -0.643 (inactive) in assay [3]; 0.573 (inactive) in assay [4]; -0.537 (inactive) in [5]; -1.99 (inactive) in assay [11]; -0.407 (inactive) in assay [13]. Besides, the z-score was -1.7 (inactive) in assay [14]; -0.222 (inactive) in assay [15]; -1.75 (inactive) in assay [16]; 1.54 in [17]; -0.689 (inactive) in assay [18]; 0.0692 (inactive) in [19]. In addition, the z-score in assay [20] was found to be 0.628.
In the case of `COC(=O)[C@H](C)NC(=O)CCC1CC(OC(=O)NCc2ccc3c(c2)OCO3)CC2(CCCC(COC(=O)NCCC(C)C)O2)O1` (stereo not given in full), the composite z-score is 0.151 in [1]; 0.232 in assay [6]; -0.224 in [7]; 0.245 in [8]; 0.593 in [9]; 1.13 in [10]. This compound also registered a composite z-score in assay [12] of 0.0774. For the same compound, the z-score is -2.02 (inactive) in assay [2]; -0.174 (inactive) in [3]; -0.706 (inactive) in assay [4]; -1.22 (inactive) in assay [5]; -1.06 (inactive) in assay [11]; 19.8 (active) in assay [13]. The z-score was 4.71 (inactive) in assay [14]; 0.3 (inactive) in assay [15]; 0.638 (inactive) in assay [16]; 0.392 in assay [17]; 0.738 (inactive) in assay [18]; 0.437 (inactive) in [19]. The same compound displayed a z-score in assay [20] of 0.284.
In the case of `CCOC(=O)NN=C1C[C@@H](O)[C@@H](O)[C@@H]2[C@@H]3C(=O)N(C[C@@H]4CCCO4)C(=O)[C@@H]3CC[C@H]12`, the composite z-score in assay [1] was 0.0534; in assay [6], -0.319; in assay [7], -0.004; in assay [8] it was 0.715; in assay [9], 0.577; in [10], 0.225. The compound further gave a composite z-score in assay [12] of -0.147. Moreover, the z-score is 0.587 (inactive) in assay [2]; -0.973 (inactive) in assay [3]; -0.926 (inactive) in assay [4]; -0.0875 (inactive) in assay [5]; 0.138 (inactive) in assay [11]; -0.133 (inactive) in [13]. Further, the z-score is -0.121 (inactive) in assay [14]; -0.497 (inactive) in [15]; -0.235 (inactive) in [16]; 0.0411 in assay [17]; 0.192 (inactive) in [18]; 0.433 (inactive) in assay [19]. The same compound had a z-score in [20] of -0.468.
